Data: article PMC4336329 (PLoS ONE, 2015)
In all, about 310,000 compounds went through this assay and about 14,000 (4.5%) showed an effect of 50% or more. The effect is printed as a negative number. The sample holds strong results, similar compounds and a random draw of the others, so the mix is not that of the screen.

These compounds were tested against human ether-à-go-go-related gene (hERG) potassium channel (human, UniProt Q12809) (assay: primary screen, population patch clamp on CHO cells stably expressing hERG; higher = less effect of the substance).
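Further: peak tail current of the secondary pulse compared with the same well before compound.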

Sequence of human ether-à-go-go-related gene (hERG) potassium channel (Q12809 whole entry, looked up): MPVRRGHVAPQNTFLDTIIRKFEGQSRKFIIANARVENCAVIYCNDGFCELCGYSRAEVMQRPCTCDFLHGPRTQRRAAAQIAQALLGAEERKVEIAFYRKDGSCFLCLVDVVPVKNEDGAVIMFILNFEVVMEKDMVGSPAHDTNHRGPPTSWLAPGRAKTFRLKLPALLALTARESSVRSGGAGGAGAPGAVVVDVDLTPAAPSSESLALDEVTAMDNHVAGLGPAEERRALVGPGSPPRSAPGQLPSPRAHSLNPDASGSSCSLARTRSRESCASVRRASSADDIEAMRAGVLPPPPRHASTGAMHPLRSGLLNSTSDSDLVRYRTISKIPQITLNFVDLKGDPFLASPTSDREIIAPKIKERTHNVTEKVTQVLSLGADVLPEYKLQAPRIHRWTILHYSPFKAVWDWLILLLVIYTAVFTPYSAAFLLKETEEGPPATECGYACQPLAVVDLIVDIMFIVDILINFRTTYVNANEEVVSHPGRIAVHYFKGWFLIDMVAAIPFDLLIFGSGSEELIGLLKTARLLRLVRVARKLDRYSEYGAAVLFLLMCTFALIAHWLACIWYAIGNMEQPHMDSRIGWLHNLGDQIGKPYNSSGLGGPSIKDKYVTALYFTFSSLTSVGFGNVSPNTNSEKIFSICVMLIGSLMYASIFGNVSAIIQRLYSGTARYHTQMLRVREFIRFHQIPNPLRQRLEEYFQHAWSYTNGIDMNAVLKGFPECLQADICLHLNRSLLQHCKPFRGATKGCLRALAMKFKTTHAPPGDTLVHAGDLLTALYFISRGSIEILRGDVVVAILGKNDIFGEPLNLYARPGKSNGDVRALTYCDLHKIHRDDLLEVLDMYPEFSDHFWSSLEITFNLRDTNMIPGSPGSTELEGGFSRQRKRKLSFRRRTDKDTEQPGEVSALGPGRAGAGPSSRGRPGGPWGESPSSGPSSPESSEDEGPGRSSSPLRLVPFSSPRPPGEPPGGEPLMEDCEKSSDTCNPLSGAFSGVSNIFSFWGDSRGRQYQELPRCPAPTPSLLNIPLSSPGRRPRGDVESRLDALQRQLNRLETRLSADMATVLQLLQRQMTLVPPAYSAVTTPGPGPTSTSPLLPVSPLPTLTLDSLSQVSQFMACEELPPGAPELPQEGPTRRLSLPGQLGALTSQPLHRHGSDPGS

Compound	hERG current change (%, negative = inhibition) at 10uM
CCOC(=O)c1sc(=S)n(C)c1NC(=O)c1ccc(OC)cc1	17.4%
Cc1cc(/C=C2/C(=N)N3C(=NC2=O)SN=C3S(C)(=O)=O)c(C)n1-c1ccccc1	0.917%
COCCNc1c(-c2ccc(OC)cc2)nc2ccc(Cl)cn12	-39.5%
O=C(Nc1ccc(NC(=O)C2CC2)nc1)c1cccs1	14%
CN(C)CCNC(=O)Nc1ccc(Cl)c(Cl)c1	-23.4%
Cc1nnc2sc(-c3ccc(-c4ccc(Cl)c(C(F)(F)F)c4)o3)nn12	3.66%
COc1ccccc1C1CCN(Cc2cccc([N+](=O)[O-])c2)CC1	-49.1%
Fc1ccccc1N1CCN(CC2CCCCC2)CC1	-1.99%
CCOC(=O)c1cnn(-c2ccccc2)c1NC(=O)CN1CCOCC1	16.1%
CC(C(=O)Nc1ccc(S(=O)(=O)N2CCCC2)cc1)N(C)Cc1ccc(F)cc1 (stereo not shown)	-9.91%
Cc1ccc(NC(=O)c2cccc(S(=O)(=O)N3CCN(c4ccc(F)cc4)CC3)c2)nc1	-14.6%
N#C/C(=C(/O)COC(=O)c1cccnc1Cl)c1nc2ccccc2[nH]1	25.6%
O=C(N[C@@H]1C[C@H]2CC[C@@H]1C2)c1ccco1	4.88%
CCN1CCN(c2ccc(S(=O)(=O)N3CCCCC3)cc2NC(=O)COc2ccc(F)cc2Cl)CC1	-65.1%
O=C(O)C(=O)O.O=[N+]([O-])c1cccc(CN2CCN(Cc3ccc(Br)cc3)CC2)c1	-72.4%
CC12CC(NC(=O)N1c1cccc(C(=O)N3CCN(c4ccccc4F)CC3)c1)c1ccccc1O2 (stereo not shown)	-6.74%
CCCCOc1ccccc1C(=O)NNC(=S)NC(=O)c1ccccc1[N+](=O)[O-]	3.48%
CCN(C(=O)COC(=O)C1CCN(S(=O)(=O)c2ccc3c(c2)OCCO3)CC1)C1CCCCC1	-2.31%
CN1CCC(=O)N([C@H](CSc2ccccc2)c2ccccc2)CC1	-64.9%
COCCCn1c(SCC(=O)Nc2ccc3c(c2)OCCO3)nnc1-c1ccoc1C	-5.98%
CCOC(=O)CC(=O)CSc1ccc2nnc(-c3cccc(F)c3)n2n1	-72.2%
OCCC1CN(Cc2cnn(-c3ccccc3Cl)c2)CCN1Cc1ccsc1 (stereo not shown)	-11.7%

Compound	hERG current change (%, negative = inhibition) at 10uM
O=C(/C=C/c1ccc(Cl)cc1)N1CCN(c2ccccc2[N+](=O)[O-])CC1	-75.4%
O=C(O)Cc1ccc(NS(=O)(=O)c2ccccc2Cl)cc1	24.4%
O=C(NCc1csc2ccccc12)Nc1cc(Cl)cc(Cl)c1	13.6%
CC1CCCCN1CCCn1c(=S)[nH]c2ccccc2c1=O (stereo not shown)	-46.4%
O=C(Cc1cn2ccsc2n1)Nc1cccc2cnccc12	9.76%
COc1ccccc1NC(=O)Nc1ccccc1C#N	15.6%
O=C(c1ccc(Cl)cc1)C1CCCN(Cc2ccon2)C1 (stereo not shown)	-18%
O=[N+]([O-])c1ccccc1CN1CC=C(c2ccc(F)cc2)CC1	-12.8%
O=S(=O)(Nc1cccc(-n2cnnn2)c1)c1cccc(Cl)c1	16.2%
Cc1c(N)cccc1-n1cccc1	16.2%
COc1cc(C2NC(=O)NC(C)=C2C(=O)OCC2CCCO2)cc(OC)c1OC (stereo not shown)	18.8%
CN(CC(=O)NCC1CCCCC1)CC(=O)Nc1ccccc1Br	-21.2%
Cc1cccc(C)c1NC(=O)Cn1c(=O)n(CCCC(=O)NC2CCN(Cc3ccccc3)CC2)c(=O)c2ccccc21	-58.6%
Cc1ccc(CNC(=O)CN2CCN(c3ccc(F)cc3)CC2)cc1	-50.8%
COc1ccc(C(=O)N2CCN(S(=O)(=O)c3ccc(F)cc3)CC2)cc1OC	10.9%
O=C(c1cccc(Br)c1)N1CCCC1	0.701%
Clc1ccc2c(NCc3ccccc3)ccnc2c1	-45.5%
CCOc1ccccc1OCCNC1CCCC1	8.26%
NC(=O)c1cc([N+](=O)[O-])ccc1N1CCN(Cc2ccccc2)CC1	-41.8%
O=C(Nc1ccc(N2CCOCC2)c(Cl)c1)c1ccc(F)cc1	-3.11%
Cc1ccc(-c2ccc(/C=N/N3C(=O)C4C5C=CC(C6CC56)C4C3=O)o2)c([N+](=O)[O-])c1 (stereo not shown)	-12.5%
CCOC(=O)c1cc2c(=O)n3ccccc3nc2n(CCOC)c1=NC(=O)c1ccncc1	-51.3%

Compound	hERG current change (%, negative = inhibition) at 10uM
Cc1ccccc1N(CC(=O)NC1CCCC1)C(=O)CS(=O)CC(=O)Nc1ccc2c(c1)OCO2 (stereo not shown)	-8.74%
CCc1ccc(CN(C)C(=O)CCc2nnc(-c3ccc(-c4ccccc4)cc3)o2)nc1	-65.1%
CCOC(=O)N1CCC(N2CCCC(C(=O)c3cccc(OC(C)C)c3)C2)CC1 (stereo not shown)	-76.8%
O=C(NCCCN1CCOCC1)c1ccc(CS(=O)(=O)c2ccc(Br)cc2)o1	-6.32%
O=c1c(C=NCc2cccnc2)c(C(F)(F)F)[nH]n1-c1nc2ccccc2s1	9.04%
COc1cccc(C(=O)N2CCN(C(=O)COc3ccc4ccccc4c3)CC2)c1	-47.4%
CC(=O)NCCn1c(SCC(=O)c2ccccc2)nc2ccccc2c1=O	-29.9%
Clc1ccc(-c2csc(N/N=C\c3cccnc3)n2)cc1	6.05%
O=C(COc1ccccc1)Nc1nonc1NC(=O)COc1ccccc1	-12.8%
COc1ccc(S(=O)(=O)n2ccc(-c3ccc(OCCN(C)c4ccccn4)cc3)n2)cc1	11.4%
CCOc1ccc(N2CC(C(=O)N3CC(C)OC(C)C3)CC2=O)cc1 (stereo not shown)	20%
Cc1ccc(OCCN2CCN(C)CC2)c([N+](=O)[O-])c1.O=C(O)C(=O)O	6%
Cc1ccc(S(=O)(=O)N(C)C)cc1NC(=O)COC(=O)CCC1CCCC1	-18.5%
O=C(CCN1C(=O)/C(=C/c2ccccc2Cl)SC1=S)NNC(=O)c1ccccc1O	-6.37%
Cc1ccc(SCc2cc(=O)c3c(=O)n(-c4ccccc4)[nH]c3[nH]2)cc1	7.34%
COc1cccc(CN2CCN(Cc3ccc(O)c(OC)c3)CC2CCO)c1 (stereo not shown)	-5.76%
COc1ccccc1-c1ccc(SCC(=O)NC2CCCC2)nn1	-24.5%
Cc1ccc(C(=O)N/C(=C/c2cccs2)C(=O)NCc2ccco2)cc1	-15.8%
O=C(c1ccc2c(c1)N(Cc1ccccc1)CCS2)N1CCCCC1	-32.9%
CC(CC(=O)N(CCC1=CCCCC1)c1c(N)n(Cc2ccccc2)c(=O)[nH]c1=O)c1ccccc1 (stereo not shown)	17.1%
NS(=O)(=O)c1cccc(NC(=O)COC(=O)CNC(=O)c2ccc(-c3ccccc3)cc2)c1	5.77%
CCOC(=O)C1CCCN(C(=O)COc2ccc(N(C)S(=O)(=O)c3ccc(C)cc3)cc2)C1 (stereo not shown)	-56.8%

Compound	hERG current change (%, negative = inhibition) at 10uM
COc1ccc(NC(=O)C(=O)NCCN2CCN(C(=O)c3cccs3)CC2)cc1	-45.1%
O=C(Cc1ccc([N+](=O)[O-])cc1)Nc1ccc2c(c1)OCO2	-13.9%
CCN(CC)CCCNC(=O)C(C)n1nc(C)c2sc3ccccc3c2c1=O (stereo not shown)	-19.7%
CCn1cc(CN2CCC(n3nccc3NC(=O)CCCc3ccccc3)CC2)cn1	-27.3%
O=C(NC(CC(=O)N1CCN(c2ccc([N+](=O)[O-])cc2)CC1)c1ccccc1)c1ccccc1Cl (stereo not shown)	-85.3%
CCOC(=O)CNC(=O)N1CCCC(C(=O)c2cc(C)c(OC)c(C)c2)C1 (stereo not shown)	9.16%
CCCOc1cccc(NC(=O)OC2CCN(C)CC2)c1.O=C(O)/C=C/C(=O)O	-15.7%
O=C(NCCCn1ccnc1)/C(=C/c1cccnc1)NC(=O)c1ccco1	4.25%
NC(=O)c1ccsc1NC(=O)CS(=O)(=O)c1ccc(F)cc1	-68.2%
Cc1ccc(C(=O)N/C(=C\c2cccs2)C(=O)NCCc2ccccn2)cc1C	-1.92%
CC(=O)c1c(C)nc(-c2ccc(Cl)cc2)nc1NC(=O)C(C)C	-9.25%
O=C1CC2(CCN(C(=O)COc3ccc(F)cc3)CC2)Oc2ccccc21	-42.6%
Cc1cccc(Cn2c(Cc3ccccc3)nc3ccccc32)c1	-24.6%
CC(C)c1cc(C(=O)O)n[nH]1	20.3%
Cc1ccc2nc(C(C)O)[nH]c2c1 (stereo not shown)	17.3%
CCCOc1ccc(C(=O)N2CCN(Cc3ccc4c(c3)OCO4)CC2)cc1	-67.7%
O=S(=O)(c1ccc(Cl)cc1)c1nc(-c2ccco2)oc1N1CCCCC1	-7.91%
CC(Oc1ccc(Cl)cc1)C(=O)N(C)CC(=O)Nc1ccc(N2CCOCC2)cc1 (stereo not shown)	5.8%
COc1cc(CNCCN(C)C)c(Br)cc1OCC(=O)NCc1ccccc1	-29.2%
